# The source made the active and inactive calls. The calls were made as follows: active = hit-call score of the fitted dose curve at least 0.9, where 1 is the maximum; inactive = score below 0.9.
# Read-out: matrix metalloproteinase-10 (MMP10), MMP10 (gene 4319)
# Assay: LTEA_HepaRG_MMP10: Life Technologies and Expression Analysis (LTEA) Assay for matrix metalloproteinase-10 (MMP10) using HepaRG (AID 2283517)
# Settings: mRNA level, 48 h; actives raise or lower the signal
# Protocol: LTEA_HepaRG is a cell based, multiplexed-readout assay that uses HepaRG, a human liver cell line, with measurements taken at 48 hours after chemical dosing on a 96-well plate.LTEA_HepaRG_MMP10 is one of 102 assay component(s) measured in the LTEA HepaRG cell culture assay. It is a marker of Fibrosis.Data from the assay component LTEA_HepaRG_MMP10 was analyzed into 1 endpoint. This assay endpoint, LTEA_HepaRG_MMP10, was analyzed with bidirectional fitting relative to DMSO as the negative control and baseline of activity. Using a type of inducible reporter, measures of mRNA induction for gain or loss-of-signal activity can be used to understand regulation of transcription factor activity. To generalize the intended target to other relatable targets, this assay endpoint is annotated to the protease intended target family, where the subfamily is matrix metalloproteinase.
# A total of 1060 chemcials from the ToxCast library were tested in eight-point concentration-response experiments. Cell culture and cytotoxicity assays were conducted at Thermo Fisher Scientific's Custom Services facility (Madison, WI). A single lot of human HepaRG cells (Thermo Fisher Scientific, Frederick, MD) was used for the cell culture experiments. 96-well format collagen type I coated plates of human HepaRG cells were prepared using established methods. Briefly, cryopreserved HepaRG cells were thawed, plated at a density of approximately 100,000 cells/well in HepaRG Thaw, Plate, and General Purpose media (HPRG770, Thermo Fisher Scientific), and incubated for 48 hours. 0.5% DMSO was selected as vehicle control to balance the requisite need of DMSO in HepaRG cultures to maintain differentiation (for example, baseline metabolism, proportions of hepatocytes vs. cholangiocytes), while enabling further hepatic receptor pathway activation (for example, PXR and CAR) in response to chemical exposure. 48 hours after plating, the culture medium was replaced with HepaRG Serum-Free Incudtion Media. Cells were exposed to each test chemical in duplicate and maintained in CO2 incubators for another 48 hours. Chemical plates were thawed to room temperature and 200x concentrations of treatment groups were prepared. 8-point conentration-reponse curves were made with the highest exposure at 100 uM, followed by half-log dilutions, all in 0.5% DMSO. Each test plate contained variouse controls, induction positive controls (1mM phenobarbital), cytotoxicity positive controls ([…] aflatoxin B1), vehicle controls (0.5% DMSO), and total lysis controls (0.5% DMSO). Cell morphology images were taken using an Essen IncuCyte FLR automated microscope, with six 96-well plates imaged in about 24 minutes. Images were captured and exported and JPEG files. Spent culture media was transfered to black-well plates for the LDH assay, and remaining media was sorted at -80 C for later use. Cells were treated with RLT buffer and frozen until shipped for gene expression analysis. Total RNA was isolated from the cell suspension in 75 uL of Buffer RLT (Qiagen, Germantown, MD 20874) by Quintiles/Expression Analysis (Durham, NC) using a custom isolation procedure. Total RNA from each plate well was transferred to a preamplification plate. Fluidigm's 96.96 Dynamic ArrayTM (Fluidigm, Amsterdam, the Netherlands) technology was used for gene expression analyses by quantitative reverse transcription polymerase chain reaction (qRT-PCR, performed by Quintiles/Expression Analysis, Durham, NC)89. Standard TaqManTM Assays (Applied Biosystems/ThermoFisher Scientific, Foster City, CA) were used to assess the expression of 93 genes selected based on their selectivity and sensitivity to important hepatic receptors known to be modulated by environmental chemicals; importance in human hepatocyte functionality; and hepatotoxicity. […]
SMILES,outcome,AC50
CSC1=N[C@@](C)(c2ccccc2)C(=O)N1Nc1ccccc1,inactive,
CCCCSP(=O)(SCCCC)SCCCC,inactive,
CCOP(=S)(OCC)OC(Cl)C(Cl)(Cl)Cl (stereo not given),inactive,
Nc1nc(N)nc(NC2CC2)n1,inactive,
CCOC(=O)CC(SP(=O)(OC)OC)C(=O)OCC (stereo not given),inactive,
CCOP(=S)(OCC)SCCSCC,inactive,
CCCOc1nn(C(=O)NS(=O)(=O)c2ccccc2C(=O)OC)c(=O)n1C,inactive,
Cc1nn(-c2cc(NS(C)(=O)=O)c(Cl)cc2Cl)c(=O)n1C(F)F,inactive,
Nc1c(Cl)cc([N+](=O)[O-])cc1Cl,inactive,
COc1cc(OC)nc(Sc2cccc(Cl)c2C(=O)O)n1,inactive,
CSc1nc(NC(C)C)nc(NC(C)C)n1,inactive,
Cc1ccn2nc(S(=O)(=O)Nc3c(F)cccc3F)nc2n1,inactive,
COP(=O)(OC)SCn1c(=O)oc2cc(Cl)cnc21,inactive,
CCCSP(=O)(OCC)Oc1ccc(Br)cc1Cl (stereo not given),inactive,
CCOP(=O)(OCC)Oc1cc(C)nc(C(C)C)n1,inactive,
CCNc1nc(Cl)nc(NC(C)(C)C#N)n1,inactive,
CC1=NNC(=O)N(/N=C/c2cccnc2)C1,inactive,
N#CSCSC#N,,83 µM (active)
COc1cccc(C(=O)NN(C(=O)c2cc(C)cc(C)c2)C(C)(C)C)c1C,inactive,
C=C(C)[C@H]1Cc2c(ccc3c2O[C@@H]2COc4cc(OC)c(OC)cc4[C@@H]2C3=O)O1,,17.7 µM (active)

SMILES,outcome,AC50
CN(C)C(=O)Nc1cccc(C(F)(F)F)c1,inactive,
CC(C)=CC1C(C(=O)OCN2C(=O)C3=C(CCCC3)C2=O)C1(C)C (stereo not given),inactive,
CCOP(=S)(Oc1cnc(C(C)(C)C)nc1)OC(C)C (stereo not given),inactive,
CNc1cnn(-c2cccc(C(F)(F)F)c2)c(=O)c1Cl,inactive,
CNC(=O)Oc1cccc2c1OC(C)(C)O2,inactive,
CCC(CC)Nc1c([N+](=O)[O-])cc(C)c(C)c1[N+](=O)[O-],inactive,
CCOP(=S)(OCC)Oc1ccc([N+](=O)[O-])cc1,inactive,
CON=C(C(=O)OC)c1ccccc1CON=C(C)c1cccc(C(F)(F)F)c1,inactive,
CCOC(=O)COc1cc(-c2nn(C)c(OC(F)F)c2Cl)c(F)cc1Cl,inactive,
CCOP(=S)(OCC)Oc1ccc2c(C)c(Cl)c(=O)oc2c1,inactive,
CCC(=NOC/C=C/Cl)C1=C(O)CC(C2CCOCC2)CC1=O (stereo not given),inactive,
CCOP(=O)(NC(C)C)Oc1ccc(SC)c(C)c1 (stereo not given),inactive,
CCCCOC(=O)c1ccccc1C(=O)O,inactive,
CC(C1CC1)C(O)(Cn1cncn1)c1ccc(Cl)cc1 (stereo not given),inactive,
CN1COCN(Cc2cnc(Cl)s2)C1=N[N+](=O)[O-],inactive,
CCc1cccc(C)c1N(C(=O)CCl)C(C)COC (stereo not given),inactive,
O=[N+]([O-])c1cc(C(F)(F)F)c(Cl)c([N+](=O)[O-])c1Nc1ncc(C(F)(F)F)cc1Cl,,24.8 µM (active)
COP(=O)(NC(C)=O)SC (stereo not given),inactive,
CN(C)NC(=O)CCC(=O)O,inactive,
CCc1cccc(CC)c1N(COC)C(=O)CCl,inactive,

# Reference: PubChem BioAssay (EPA / NIEHS)
